The results in this text go back to PubChem BioAssay AID1347428 (National Center for Advancing Translational Sciences (NCATS), 2020).

Each structure is given as a SMILES string. In all, about 91,000 compounds went through this assay and about 290 (0.32%) were called active. Another 7% or so got no clear call; they are omitted. Calls come from the whole dose curve; as a rule, active = well fitted inhibition curve with a large enough effect; inconclusive = small, poorly fitted or top-dose-only effect; inactive = no such curve, though single readings can be large or run the other way. Only a selection was taken, and actives are over-represented in it overall.
% is set by controls: 0 for no effect and ±100 for the full control effect; potency is the fitted concentration of half-maximal effect.

In this assay the target is Single-stranded DNA cytosine deaminase (Homo sapiens) (UniProt Q9GZX7). The assay is described as follows: Primary qHTS assay for inhibitors of Activation Induced Cytidine Deaminase (AID): AID signal. Note: nearly all actives have a fitted effect of over 25% in size. The conditions noted are these: AID deamination FRET fluorescence, UDG-coupled, 4 h; series mostly up to 115 µM; activity change, negative = inhibition: at the top concentration. The source says: Assay Provider (PI) Patricia Gearhart Ph.D.
Sequence of Single-stranded DNA cytosine deaminase (Homo sapiens) (Q9GZX7 whole entry, looked up): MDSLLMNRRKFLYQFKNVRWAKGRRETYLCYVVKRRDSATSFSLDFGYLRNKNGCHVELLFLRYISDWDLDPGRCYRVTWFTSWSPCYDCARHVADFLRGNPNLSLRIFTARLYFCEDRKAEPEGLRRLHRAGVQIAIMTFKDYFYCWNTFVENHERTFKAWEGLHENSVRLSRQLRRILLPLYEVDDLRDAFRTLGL
National Institute on Aging
National Institute of Health (NIH), Bethesda, MD
Assay Provider (PI) Rahul Kohli Ph.D.
Perelman School of Medicine
University of Pennsylvania, Philadelphia, PA
Activation-Induced Deaminase (AID) is a cytosine deaminase which converts cytosine into uracil within stretches of ssDNA. The presence of uracil in DNA initiates a cascade of mutagenic DNA repair to introduce point mutations and DNA double strand breaks. Specific targeting of AID to the immunoglobulin heavy chain loci (Igh) promotes mutagenesis in the antibody variable region for somatic hypermutation (SHM) or switch regions leading to class switch recombination (CSR). However, AID also plays a role in accumulating unnecessary mutations across the genome. Mis-targeting of AID results in the initiation of tumor development and leads to greater drug resistance among cancer cells when continually expressed. To identify an AID inhibitor, a small molecule library will be screened in collaboration with NCATS core facility at NIH. To confirm biological function, inhibitors will be examined in an in vitro murine B-cell activation assay and subsequent secondary validation screens. Top molecules will be further screened to identify inhibitory efficacy against a wild type primary splenocytes assay. Using these approaches, we hope to identify a small molecule with great efficacy and low toxicity for use as a molecular probe to further characterize AID's intricacies, or even as a therapeutic.
A FRET based analysis of cytosine deamination, was developed to identify potential inhibitors of AID catalytic activity. This screen has two signal output, Read 1 evaluates the AID inhibition response. The second readout (Read 2) evaluates UDG response and is uses as a counterscreen to exclude false positive inhibitors. Inhibition in AID and inactivity in the UDG signal is the desired outcome for this assay.
SEQUENCE No. (e.g., 1, 2, 3, etc.); […] (e.g., Cells, Incubation, Reagent, etc.); VALUE; DESCRIPTION
1a; Reagent; 3 uL; [4/3x] 1 uM AID/2.67 U/mL UDG
1b; Reagent; 3 uL; 2 U/mL UDG
1c; Reagent; 3 uL; 1 uM AID
2a; Compound; 46 nL; Follow-up plates (0.64 uM - 10 mM)
2b; Control; 46 nL; ATA ([…] - 10 mM)
3; Time; 10 min; incubation at room temperature
5; Time; 4 hr; incubation at room temperature
6; Reagent; 4 uL; [2x] 250 mM NaOH
7; Time; 15 sec; centrifuge at 1000 rpm
8; Time; 30 min; incubation at room temperature
9a; Detection; fluorescence (Read 1: AID); EnVision (PerkinElmer) plate reader, 540 excitation and 590 emission filters
9b; Detection; fluorescence (Read 2: UDG); EnVision (PerkinElmer) plate reader, 560 excitation and 665 emission filters
NOTES (numbers refer to sequence above)
1a; Reagents were dispensed in a medium-binding black solid-bottom Greiner plates (789176F) using a BioRptr liquid dispenser. Dispense 3 uL of [4/3x] 1 uM AID (provided by Kohli lab) and [4/3x] 2 U/mL UDG (NEB M0280L) into columns 1, 2, 5 to 48.
1b; Dispense 3 uL of [4/3x] 2 U/mL UDG into column 3.
1c; Dispense 3 uL of [4/3x] 1 uM AID into column 4.
2a; Compound (7-points [uM] (0.64; 3.2; 16; 80; 400; 2,000; 10,000; 20,000) double pin-transferred (Dip Factor = 2) using the Kalypsys (Wako USA) pintool equipped with a 1536 pinhead for a final concentration range of 7.32 nM - 114 uM. […]
9a; Fluorescence signal (column label AID) was read using the EnVision plate reader. […]
A general note: Quantitative high-throughput screening tests each substance at several concentrations.
As to `CC(=O)c1c(O)c(C)c(O)c(Cc2c(O)c3c(c(C(=O)/C=C/c4ccccc4)c2O)OC(C)(C)C=C3)c1O`, the Potency is 28.2 µM (active).

In the case of `COc1cccc(CNCCc2ccccc2)c1`, the “activity change, negative = inhibition” value is 0.963% (inactive).

For the compound `Cc1cccc2c(CCN)c[nH]c12`, the “activity change, negative = inhibition” value was 1.94% (inactive).

As for `COC1CC(OC2CCC3(C=O)[C@H]4CCC5(C)C(C6=CC(=O)OC6)CCC5(O)[C@@H]4CCC3(O)C2)OC(C)C1O` (stereo not given in full), the “activity change, negative = inhibition” value is 5.64% (inactive).

Turning to `O=C(O)CCS(=O)(=O)C(Cl)Cl`, the “activity change, negative = inhibition” value is 2.04% (inactive).
